Drawing on PubChem BioAssay (Tox21), this text covers outcome for 40 compounds.

Records with an inconclusive call do not appear. The source made the active and inactive calls. Calls come from the whole dose curve; as a rule, active = well fitted cell-killing curve with a large enough effect in the repeat runs; inconclusive = weak or mixed curves, or effect the other way; inactive = flat fitted curve, though single readings scatter.

This assay in a line: qHTS assay to identify small molecule antagonists of the retinoid acid receptor (RAR) signaling pathway - cell viability counter screen (AID 1159551). Note: nearly all actives have a fitted effect of over 35% in size. Conditions: C3RL4 cells viability, ATP luminescence (CellTiter-Glo), 6 h; series mostly up to 92.4 µM. The source says: U.S. Tox21 Program National Center for Advancing Translational Sciences [NCATS] NIH Chemical Genomics Center [NCGC] U.S. Environmental Protection Agency [EPA] National Institutes of Environmental Health Sciences [NIEHS] National Toxicology Program [NTP] U.S. Food and Drug Administration [FDA] Tox21 Assay Overview: All-trans Retinoic acid (atRA) is the potent natural metabolite of retinol and plays an important role in normal embryonic development and maintenance of cellular phenotype in adult animals. atRA is the activating ligand for the retinoic acid receptors (RARs) which form heterodimers with retinoid X receptors (RXRs) on the retinoic acid response element (RARE). Through activation of the RAR/RXRs nuclear receptors, atRA regulates the transcription of a large number of protein-coding genes and regulatory RNAs. Intracellular levels of atRA are controlled by the retinol signaling pathway (RSP) that regulates the biosynthesis and catabolism of atRA to maintain physiological levels. Chemicals that interfere with the RSP can cause abnormal intracellular levels of atRA and therefore are potential developmental toxicants. To assess compounds for the potential adverse effect on embryonic development through interfering with retinol signaling, a cell-based RARE luciferase reporter gene assay was used. C3RL4 cell line (OARSA/CFSAN/FDA, Laurel, MD) was used to screen Tox21 10K compound library for identifying inhibitors of the RSP. Also cytotoxicity was assessed by determining the viability of cells based on the quantitation of ATP.
Tox21 Assay Protocol Summary: C3RL4 cells were seeded at 1,000/well in 4 uL of assay medium into white solid 1,536-well tissue culture plates (Greiner Bio-One North America Inc. Monroe, NC) using a Multidrop Combi (Thermo Scientific, Waltham, MA) dispenser. After incubation at 37 C and 5% CO2 for an overnight, 23 nL of compounds dissolved in DMSO, positive control or DMSO only were transferred by a Pintool station (Kalypsys, San Diego, CA). One ul of 1 uM (final concentration) of Retinol was added right after the compound addition by using a Flying Reagent Dispenser (FRD) (Aurora Discovery, San Diego, CA). After 6 hr incubation at 37 C and 5% CO2, 5 uL of CellTiter-Glo reagent (Promega Corporation, Madison, WI) was added to each assay plate using an FRD. Luminescence was quantified on a ViewLux plate reader (PerkinElmer, Waltham, MA) after 30 min incubation at room temperature.
(In general: qHTS replaces the single test concentration by a dilution series.)
Turning to `CCN(CC)CCOC(=O)c1ccc(N)cc1`, the outcome was inactive.

For the compound `NCCNc1cccc2ccccc12`, the compound was called inactive.

For the compound `CC(=O)CCC(C)C`, the call was inactive.

Regarding `CC1=NN(c2ccccc2)C(=O)C1`, the outcome was inactive.

As for `Nc1cccc(N)c1`, the outcome was inactive.

Regarding `C=CCOC(=O)CC(C)C`, the outcome was inactive.

In the case of `C=CC(=O)NC(C)(C)CS(=O)(=O)O`, the compound was called inactive.

On to `COc1cc(O)c(C(=O)c2ccccc2)cc1S(=O)(=O)O`, for which the outcome was inactive.

On to `O=C(O)Cc1cccc2ccccc12`, for which the call was inactive.

Consider `N[C@@H](Cc1c[nH]c2ccc(O)cc12)C(=O)O`, for which the compound was called inactive.

As to `C=C(C)OC(C)=O`, the compound was classed as inactive.

Turning to `Cn1cnc2c1c(=O)[nH]c(=O)n2C`, the compound was called inactive.

As for `CCc1cc(C(N)=S)ccn1`, the call was inactive.

Regarding `CC(=O)OC/C=C(C)/C=C/C=C(C)/C=C/C1=C(C)CCCC1(C)C`, the call was inactive.

For the compound `CC(C)Cc1ccc(C(C)C(=O)O)cc1` (stereo not given), the outcome was inactive.

Take `c1ccc2[nH]c(-c3cscn3)nc2c1`: the result was inactive.

Consider `O=C1CCCCCN1`, for which the call was inactive.

Consider `CN(C)C=O`, for which the outcome was inactive.

Take `C=C(C)C(N)=O`: the compound was classed as inactive.

Take `NC(=O)OCC(COC(N)=O)c1ccccc1`: the compound was called inactive.

As to `C#C[C@]1(O)CC[C@H]2[C@@H]3CCC4=CC(=O)CC[C@@H]4[C@H]3CC[C@@]21CC`, the call was inactive.

As for `O=C1OC(c2ccc(O)cc2)(c2ccc(O)cc2)c2ccccc21`, the compound was called inactive.

Take `O=C(OCc1ccccc1)c1ccccc1`: the compound was classed as inactive.

As for `Cc1cnc(NC(=O)C2=C(O)c3ccccc3S(=O)(=O)N2C)s1`, the result was inactive.

As for `COC(=O)C1CCC(C(=O)OC)CC1` (stereo not given), the compound was classed as inactive.

Regarding `CC(=O)c1ccc(S(=O)(=O)NC(=O)NC2CCCCC2)cc1`, the result was inactive.

On to `C#C[C@]1(O)CC[C@H]2[C@@H]3CCc4cc(O)ccc4[C@H]3CC[C@@]21C`, for which the call was inactive.

Regarding `O=c1cc[nH]c(=O)[nH]1`, the result was inactive.

As for `CCN1CCCC1=O`, the compound was called inactive.

`COc1ccc(C(=O)c2ccccc2)c(O)c1`: the outcome was inactive.

In the case of `CC(O)COc1ccccc1` (stereo not given), the result was inactive.

As to `CCCCOCCOCCOC(C)=O`, the call was inactive.

For the compound `N[C@@H](Cc1c[nH]c2ccccc12)C(=O)O`, the call was inactive.

Consider `CCCCOCCOCCSC#N`, for which the call was inactive.

Consider `COc1ccccc1NC(=O)CC(C)=O`, for which the result was inactive.

As for `Cc1cccc2ccccc12`, the outcome was inactive.

`Cc1cccc(Nc2cc(Cl)nc(SCC(=O)O)n2)c1C`: the outcome was inactive.

As to `C/C=C/c1ccc(O)c(OC)c1`, the outcome was inactive.

For the compound `CN(C)Cc1cc(CN(C)C)c(O)c(CN(C)C)c1`, the compound was classed as inactive.

Take `NC(=O)N/N=C/c1ccc([N+](=O)[O-])o1`: the call was inactive.
